Assay results from PubChem BioAssay AID1345085 (National Center for Advancing Translational Sciences (NCATS), 2018).
Results filed as inconclusive are left out. Calls of active or inactive are those of the source. Calls come from the whole dose curve; as a rule, active = well fitted cell-killing curve with a large enough effect; inconclusive = small, poorly fitted or top-dose-only effect, or effect the other way; inactive = no such curve, though single readings can be large or run the other way.
% is set by controls: 0 for no effect and ±100 for the full control effect; potency is the fitted concentration of half-maximal effect.
Note: nearly all actives have a fitted effect of over 55% in size.

What follows are molecules tested on PA-1 (assay: Confirmatory qHTS for gynecologic anti-cancer compounds from libraries of approved drugs and bioactive compounds). Conditions: gynecologic cancer cell panel viability, ATPlite luminescence, 48 h; series mostly up to 57.6 µM; activity change, negative = viability loss: at the top concentration.
Method in brief: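 1,000 cells/well; 16 h pre-incubation 37 C, 5% CO2; pin-transferred cpd in DMSO, 11 conc (1:3), 57.5 uM–0.977 nM; 48 h; ATPlite, 15 min RT; luminescence → IC50.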
With `Nc1nc(Cl)nc2c1ncn2C1OC(CO)C(O)C1F` (stereo unspecified) the Potency was 0.685 µM (active). With `O=C(NOCC1CC1)c1ccc(F)c(F)c1Nc1ccc(I)cc1Cl` the Potency was 8.63 µM (active). With `CCCS(=O)c1ccc2nc(NC(=O)OC)[nH]c2c1` (stereo unspecified) the Potency was 34.3 µM (active). For `O=c1cc(CN2CCOCC2)occ1OCCCCCSc1ccnc2cc(C(F)(F)F)ccc12`, the Potency was 8.63 µM (active). In the case of `CCc1c2c(nc3ccc(OC(=O)N4CCC(N5CCCCC5)CC4)cc13)-c1cc3c(c(=O)n1C2)COC(=O)[C@]3(O)CC`, the Potency is reported as 7.69 µM (active). With `CN1C2CCC1CC(OC(=O)[C@H](CO)c1ccccc1)C2` (stereo partly specified) the “activity change, negative = viability loss” value was -5.44% (inactive).
